Test results as given in PubChem BioAssay AID463173 (ICCB-Longwood Screening Facility, Harvard Medical School, 2010).
In all, about 52,000 compounds went through this assay and about 4,300 (8.3%) were called active. Only a selection was taken, and actives are over-represented in it overall. Unmarked numbers belong to inactive results. Cut-off read from the data, not from the text of the source: active = survival mostly below about 52% (no sharp cut-off); inactive = mostly above about 56%.

tested on: DeltatarO mutant; experiment: growth inhibition of S. aureus wild type versus tarO mutant, primary screen, teichoic acid synthesis inhibitors, RN4220, OD600 (AID 463173); conditions: OD600, 18 h, active compounds read low, screened at 18.75 µg/mL (by protocol)

SMILES	survival
Cc1ccc(OCC(=O)Nc2cc(-c3nc4ccccc4[nH]3)ccc2C)c(C)c1	78%
O=C(NCc1ccccc1Cl)c1cc2c(s1)-c1ccccc1SC2	65%
Cc1ccc(N2CC(NC(=O)Cc3cccs3)CC2=O)cc1C (configuration not stated)	25% (active)
CCN1CCN(c2cc(C)c3cc(NC(=O)/C=C/c4cccc(OC)c4OC)ccc3n2)CC1	43% (active)
Cc1ccc(NC(=O)CCS(=O)(=O)c2cccc3nonc23)c(C)c1	99%
COC(=O)c1ccccc1NC(=O)c1cc2c(s1)-c1ccccc1OC2	39% (active)
CCc1ccccc1NC(=O)CSc1nnc(-c2ccccc2)c(-c2ccccc2)n1	88%
Cn1cc(S(=O)(=O)N2CCCCCC2)cc1C(=O)Nc1ccc(Cl)c(C(F)(F)F)c1	67%
O=C(CN1C(=O)COc2ccc(S(=O)(=O)N3CCOCC3)cc21)Nc1ccc(F)c(Cl)c1	106%
CCOc1ccc(C(=O)Nc2ccc3c(c2)OCCO3)cc1Br	37% (active)
Cc1cccc(C(=O)Nc2ccc(C(=O)OCc3cc(=O)n4nc(CC(C)C)sc4n3)cc2)c1	99%
CCOc1ccc(-c2nnn(CC(=O)NC3CCCCC3)n2)cc1	75%
Cc1ccc2c(c1)C(c1ccccc1)N(C(=O)COc1ccc(Cl)cc1Cl)CC(=O)N2 (configuration not stated)	49% (active)
CCOc1ccc(NC(=O)Cn2c(=O)n(Cc3ccc(C(=O)NCc4ccc(C)cc4)cc3)c(=O)c3ccccc32)cc1	75%
Cn1c(=O)c2c(-c3ccc(Br)cc3)n(Cc3ccc(F)cc3)cc2n(C)c1=O	49% (active)
COc1cc(CCNC(=O)c2ccc3c(c2)c(C)c(C)n3Cc2cccc(C)c2)cc(OC)c1OC	80%
Cc1ccc(NC(=O)N2CC3CCCN3c3ccccc32)c(C)c1 (configuration not stated)	86%
COc1ccc(-c2nc3ccccc3n2Cc2ccc(C(C)C)cc2)cc1	4% (active)
Cc1cc(C)cc(Nc2nc3cc(Cl)c(Cl)cc3nc2-n2nc(C)cc2C)c1	89%
CCc1cccc(C)c1NC(=O)Cn1ncc2c3ccccc3n(Cc3ccccc3)c2c1=O	86%
CCc1ccc(NC(=O)c2ccc3c(c2)nnn3CC)cc1	-4% (active)
CCCn1cc(S(=O)(=O)c2cc(C)ccc2C)c(=O)c2cc(F)c(N3CCN(CC)CC3)cc21	80%
CC(=O)Nc1ccc(C(=O)Nc2ccc3c(c2)N(C2CCCC2)C(=O)c2ccccc2S3)cc1	-4% (active)

SMILES	survival
CCCc1cc(=O)[nH]c(Nc2cc(C)cc(C)c2)n1	108%
CCSc1nnc(NC(=O)c2cc(=O)c3cc(C)c(C)cc3o2)s1	44% (active)
COc1ccc(-c2c3c(=O)n(C)c(=O)n(C)c3c3n2-c2ccccc2NC3c2ccc(O)cc2O)cc1 (configuration not stated)	0% (active)
Cc1ccc(-n2ncc3c(N(C)C)ncnc32)cc1Cl	94%
O=C(CCS(=O)(=O)c1ccc(Br)s1)Nc1c(F)cccc1F	128%
COc1ccc(C)cc1-n1c(-c2ccc(C)cc2)cc2c1CC(C)(C)CC2=O	114%
Cc1ccccc1CNC(=O)Cn1nc(C)c2nn(-c3ccc(Cl)cc3)c(C)c2c1=O	37% (active)
CCOc1ccc(CCNC(=O)c2cc3c(s2)-c2ccccc2OC3)cc1OCC	67%
CNC(=O)C1CCC(Cn2c(=O)c3sccc3n(CC(=O)NCc3ccc(F)cc3)c2=O)CC1 (configuration not stated)	73%
CC(=O)ONC(=Nc1ccccc1C)c1nonc1N	101%
COc1ccc(CCNc2nc(-c3ccc(F)cc3)cc(C(F)(F)F)n2)cc1OC	109%
O=c1c2ccccc2nc2sc(Nc3cccc(C(F)(F)F)c3)nn12	86%
Cc1nn(-c2ccc(F)cc2)c(-n2cccc2)c1C(=O)NCCc1ccc(Cl)cc1	68%
COc1ccc(-c2nc3cc(C(C)C)ccc3o2)cc1NC(=O)c1ccc(C)c(Cl)c1	21% (active)
CCc1nnc(NC(=O)c2nc(SCc3ccccc3C)ncc2Cl)s1	96%
CC(C)NS(=O)(=O)c1cccs1	65%
CCn1c(CNC(=O)c2ccc(OC)cc2)nnc1SCC(=O)Nc1cc(C)ccc1C	112%
Nc1nc(N)c(S(=O)(=O)c2ccccc2)c(Nc2ccccc2)n1	69%
CCOc1ccc(-c2cc(CCCC(=O)NCCc3cc(OC)c(OC)c(OC)c3)no2)cc1	43% (active)
CCc1ccc(NS(=O)(=O)c2ccc3[nH]cc(C(=O)NCCc4ccccc4)c(=O)c3c2)cc1	87%
COc1cccc(-c2nnc(SCC(=O)N3CCCCC3)o2)c1	98%
CC(=O)Nc1nonc1-c1nnc(SCC(=O)Nc2cc(C)cc(C)c2)n1C	52%
O=C(CN1CCN(C2CCCCC2)C(=O)C1=O)Nc1ccc(Cl)cc1	86%

SMILES	survival
COc1cccc(C(=O)Nc2ccc3oc(-c4cccc5c(Br)cccc45)nc3c2)c1	59%
CCc1ccc(OCCn2c(C3CC(=O)N(Cc4ccc(F)cc4)C3)nc3ccccc32)cc1 (configuration not stated)	3% (active)
Cc1ccc(N2CC(NC(=O)CCCc3ccccc3)CC2=O)cc1 (configuration not stated)	66%
COc1ccc(Cn2nnnc2C(c2ccccc2)N2CCC(C)CC2)cc1 (configuration not stated)	68%
CCCCSCCCNC(=O)c1cn(C)c2ccc(S(=O)(=O)N3CCCCCC3)cc2c1=O	63%
O=C(CN1C(=O)CCSc2ccccc21)Nc1ccc(C(F)(F)F)cc1	111%
Cc1nn2c(=O)cc(COC(=O)c3ccccc3NC(=O)c3cccs3)nc2s1	74%
O=C(Cn1ncc2c3ccccc3n(Cc3ccccc3F)c2c1=O)NCc1ccccc1Cl	78%
CCCC(=O)Oc1c(Sc2ccc(Cl)cc2)c(C)nn1-c1ccccc1	23% (active)
CCn1c(O)c(/C=C/c2nc3ccccc3n2CC)sc1=S	78%
COc1ccc(CNC(=O)CSc2nc(-c3ccc(OC)cc3)cc(C(F)(F)F)n2)cc1	83%
CCN(c1ccc(OC)cc1)S(=O)(=O)c1ccc2[nH]c(=O)ccc2c1	79%
Cc1ccc(CNC(=O)C2CCN(c3nn4cc(-c5ccc(F)cc5)nc4s3)CC2)cc1	87%
NC(=O)c1ccc2nc(N)sc2c1	102%
Cc1cccc(N(C(=O)c2csnn2)C(C(=O)NC2CCCCC2)c2ccco2)c1 (configuration not stated)	87%
CCOc1ccc(-c2cc(-c3nc(-c4cc(OC)c(OC)c(OC)c4)no3)[nH]n2)cc1Cl	96%
CCc1ccccc1NC(=O)Cn1nnc2sc3c(c2c1=O)CCC(C(C)(C)C)C3 (configuration not stated)	47% (active)
COc1ccc(-c2nnc(SCC(=O)N(C)C3CCCCC3)o2)cc1OC	86%
CCOC(=O)c1cc2c(=O)n3ccccc3nc2n(CC2CCCO2)c1=NC(=O)c1ccc(OCC)cc1 (configuration not stated)	51%
COc1ccc(C2CC(=O)Nc3cc4c(cc32)OCO4)c(OC)c1 (configuration not stated)	80%
Cc1ccc2c(C)c(C(=O)N(Cc3ccc(N(C)C)cc3)Cc3ccco3)oc2c1C	87%
O=C(NCCC1=CCCCC1)C1CC(O)CN1C(=O)Nc1ccccc1 (configuration not stated)	87%
Cc1cc(-c2nc3ncccc3o2)ccc1NC(=O)COc1ccc(C(C)(C)C)cc1	32% (active)

SMILES	survival
Cc1cc(-c2ccccc2)n2ncc(C#N)c2n1	96%
[O-][n+]1onc2c1CCC1N(O)C(c3ccccc3)CC21O (configuration not stated)	80%
O=C(COCc1cc(-c2cccs2)on1)N1CCN(c2ccc(F)cc2)CC1	98%
CCOc1ccccc1N1CC(c2nc3ccccc3n2CCCOc2ccc(OC)cc2)CC1=O (configuration not stated)	78%
NC(=O)c1cc(S(=O)(=O)NCC2CCC(C(=O)Nc3cccc(Cl)c3)CC2)cs1 (configuration not stated)	76%
CN(C)c1ccc(-c2nc(-c3ccco3)no2)cc1[N+](=O)[O-]	52%
COc1ccc(-c2cc(-c3ccccc3)nc3c2COc2ccc(F)cc2-3)cc1	73%
COc1cccc(CNC(=O)CCS(=O)(=O)c2cc3c4c(c2)CCN4C(=O)CC3)c1	68%
CCOc1ccc(NC(=O)Cn2cc(C(=O)c3ccc(C)c(C)c3)c(=O)c3cc4c(cc32)OCCO4)cc1	62%
CCCOc1cccc(C(=O)N(Cc2sccc2C)C2CCS(=O)(=O)C2)c1 (configuration not stated)	110%
CCC(=O)N1CCc2cc(Br)cc(S(=O)(=O)CCC(=O)N3CCN(c4ccccc4F)CC3)c21	80%
Cn1nc(C(=O)N2CCN(c3ccc(F)cc3)CC2)c2c1-c1ccccc1SC2	77%
Cc1ccc(CCNC(=O)C(C)n2nc(C)c3c(C)n(-c4ccc(C)cc4)nc3c2=O)cc1 (configuration not stated)	86%
Cc1ccc(S(=O)(=O)C2(C(=O)Nc3ccc(Cl)c(C(F)(F)F)c3)CC2)cc1	26%
COc1ccc(-c2noc(-c3ccc(N4CCOCC4)c([N+](=O)[O-])c3)n2)cc1	46%
CCS(=O)(=O)c1ncc(Cl)c(C(=O)N2CCN(c3cccc(Cl)c3)CC2)n1	8% (active)
Cc1cc(C)c2c(-n3cccc3)c(C(=O)NCCc3ccccc3)sc2n1	90%
Cc1ccc(Cn2c(=O)n(Cc3ccccc3Cl)c(=O)c3ccccc32)cc1	48% (active)
CS(=O)(=O)N(CC(=O)Nc1cccnc1)c1ccc(Cl)cc1	91%
Cc1ccc(C)n1-c1nnc(N2CCCC(C(=O)NCc3ccc(F)cc3)C2)s1 (configuration not stated)	93%
COc1ccc(-c2cc(C(=O)NCc3ccccc3)c3c(-c4ccccc4)[nH]nc3n2)cc1	93%
Cc1c(C(=O)N(Cc2ccccc2F)C2CCS(=O)(=O)C2)oc2ccccc12 (configuration not stated)	84%
CCc1ccc(C(=O)c2cn(Cc3ccccc3)c3cc(OC)c(OC)cc3c2=O)cc1	58%
